Source: PubChem BioAssay (NCI)
The panel holds about 83,000 compounds, 20% with a hit somewhere; the sample as a whole holds those more often.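 48-hour exposure, single concentration, 96-well plates; percent growth endpoint where 0 means no net growth. Active: below 10.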 Values without a mark were called inactive. Calls of active or inactive are those of the source.

Key:
Assay in all cases: NCI-60 one-dose screen, 48 h (100 = growth as untreated, 0 = no growth, -100 = all killed)
Details in all cases: 10 µM unless noted
NCI-H23 lung = test system: NCI-H23 lung
NCI-H226 lung = test system: NCI-H226 lung
NCI-H322M lung = test system: NCI-H322M lung
HOP-62 NSCLC = test system: HOP-62 NSCLC
NCI-H460 lung = test system: NCI-H460 lung
HOP-92 NSCLC = test system: HOP-92 NSCLC
NCI-H522 lung = test system: NCI-H522 lung
A549/ATCC NSCLC = test system: A549/ATCC NSCLC
786-0 renal = test system: 786-0 renal
COLO 205 colon = test system: COLO 205 colon

Structure (SMILES) | growth (NCI-H23 lung) | growth (NCI-H226 lung) | growth (NCI-H322M lung) | growth (HOP-62 NSCLC) | growth (NCI-H460 lung) | growth (HOP-92 NSCLC) | growth (NCI-H522 lung) | growth (A549/ATCC NSCLC) | growth (786-0 renal) | growth (COLO 205 colon)
NC(=O)C1(N2CCCCC2)CCN(CCCC(=O)c2ccc(F)cc2)CC1 | 31.6% | 43.7% | 52.5% | 38.3% | 11.9% | 92.5% | -30.2% (active) | 79.3% | 49.8% | 13.9%
CC(C)Cc1ccc(C(C)C(=O)NCc2ccc(Cn3c(=O)sn(-c4ccc(Cl)cc4)c3=O)cc2)cc1 (stereo not given) | 85.6% | 82.6% | 90.2% | 85.7% | 61.1% | 75.7% | 91.9% | 75.4% | 85.3% | 74%
Cc1ccccc1C(c1ccccc1)c1ccccc1C | 94.4% | 22.1% | 90.9% | 69.5% | 101% | 79.7% | 77.1% | 73.6% | 98.8% | 105%
CCSc1ccc2c(c1)N(CCCN1CCN(C)CC1)c1ccccc1S2 | 74.2% | 90.5% | 73.1% | 69.8% | 9.17% (active) | 20.3% | 70.3% | 53.6% | 43.2% | -62.1% (active)
CN1C(=O)N(C)C2NC(N/N=C/c3ccccc3)=NC21 (stereo not given) | 100% | 95% | 94.5% | 94.5% | 103% | 102% | 104% | 100% | 104% | 106%
COc1ccc(OC)c(/C=C/[C@H]2O[C@@H](C)[C@H](O)[C@@H]2O)c1 | 99.6% | 96.1% | 97.5% | 106% | 106% | 94.7% | 91.7% | 99.4% | – | 111%
Cc1cccc(Oc2ccc(Nc3ncnc4ccc(NC(=O)CN(C)C)cc34)cc2Cl)c1 | 78.4% | 93.1% | 17.4% | 59.3% | 0.249% (active) | 23.5% | 30% | 40.4% | 47.9% | -15.8% (active)
Cc1nccc2c3ccc(OCc4cn(-c5ccc(Cl)cc5)nn4)cc3n(CCCc3ccccc3)c12 | 70.5% | -10.9% (active) | 50% | 6.51% (active) | 14.4% | 26.6% | 46.6% | 4.77% (active) | -72.6% (active) | -3.42% (active)
CCCCCCCCCCN=C(N)N=C(N)N | 29.4% | 47.4% | 80.9% | 50.6% | 40.6% | 21.2% | 53% | 70.1% | 26.2% | 32%
c1ccc(C2CC(c3cccc(Nc4ccncc4)c3)=NN2c2ccccc2)cc1 (stereo not given) | 85.8% | 96.1% | 82.5% | 71.1% | -41.9% (active) | 55.5% | 89.1% | 50.9% | 68.4% | -58% (active)
COC(=O)C1NC(=S)N(c2ccc(Cl)cc2)C1/C=C/c1ccccc1 (stereo not given) | 91% | 104% | 110% | 103% | 109% | 78.6% | 93.7% | 98.1% | – | 108%
CC(O)/C=C/C=C/C(O)CC/C=C/C(=O)NCC(C)(C)O (stereo not given) | 95.3% | 108% | 106% | 110% | 101% | 96.1% | 79.4% | 96.1% | 109% | 118%
O=C(O)/C=C\C(=O)N1C/C(=C\c2ccccc2Cl)C(=O)/C(=C/c2ccccc2Cl)C1 | -24.9% (active) | -85% (active) | 4.69% (active) | -24% (active) | -40.9% (active) | 2.77% (active) | -87.2% (active) | 7.96% (active) | – | -67.4% (active)
c1ccc(-c2nn(-c3ccccc3)[n+](-c3ccccc3-c3ccccc3)n2)cc1 | 5.14% (active) | 28.1% | 40.6% | 32.6% | 5.11% (active) | -24.4% (active) | -7.02% (active) | 17.3% | 30.8% | -34.5% (active)
C(=N\Nc1ncc(-c2cc3cc4c(cc3o2)OCO4)s1)/c1c[nH]c2ccccc12 | -25.8% (active) | -56.3% (active) | 26.7% | -18.4% (active) | -27.2% (active) | -0.218% (active) | -42.2% (active) | -38.6% (active) | -40% (active) | -28.8% (active)
COc1cc(NCC(O)CN(CC(C)C)C2CCCC2)c2ncccc2c1 (stereo not given) | 77.6% | 94.3% | 110% | 86.5% | 89.4% | 73.8% | 70.6% | 66.1% | 89.3% | 97%
COc1cc(-c2nc3occn3c2-c2ccnc(NCCNS(=O)(=O)c3ccc(Cl)cc3)n2)ccc1F | 92.2% | 73.2% | 91.6% | 93.3% | 88.8% | 78.5% | 66.4% | 82% | 84.9% | 86.5%
CN1CCN(c2cnc(C(=O)Nc3cc(F)cc4cccnc34)cn2)CC1 | 39.6% | 90.1% | 83.9% | 98.6% | 103% | 79.1% | 22% | 92.4% | 56% | 21.2%
COc1ccc(-n2cc(-c3cc(OC)c(OC)c(OC)c3)n(C(C)=O)c2=O)cc1 | 95% | 94.6% | 78.8% | 126% | 109% | 85.7% | 77.4% | 99.8% | 64.5% | 91.5%
COc1ccc(Nn2c(SCC(=O)Nc3nc(-c4ccc(Cl)cc4)cs3)nc(C)c2C)cc1 | 31.9% | 60.5% | 112% | 100% | 39.3% | 38.6% | 66.2% | 44% | 59.5% | 77.5%
O=C(Nc1cccc(C2=NCCN2)c1)c1ccc(OCCCOc2ccc(C(=O)Nc3cccc(C4=NCCN4)c3)cc2)cc1 | 1.27% (active) | 52.8% | -0.261% (active) | 57.4% | 6.54% (active) | 18.8% | -18.6% (active) | -55.3% (active) | 58.1% | -18.7% (active)
CC(C)CN(C(=O)c1ccc(Cl)cc1)c1c(N)n(CC(C)C)c(=O)[nH]c1=O | 95.8% | 98.7% | 103% | 90.6% | 88.4% | 80.6% | 98.8% | 98.8% | 91.4% | 122%
C=C(C)[C@@H]1CC[C@]2(C(=O)NCC(=O)OC)CC[C@]3(C)[C@H](CC[C@@H]4[C@@]5(C)Cc6c([nH]c7ccccc67)C(C)(C)[C@@H]5CC[C@]43C)[C@@H]12 | 68.6% | 63.5% | 85.8% | 82.8% | 74.6% | 91.1% | 60.5% | 60.7% | 75% | 86.1%
CCC(C)C(N)C(=O)NNc1n[nH]c(=S)n1N (stereo not given) | 102% | 101% | 105% | 105% | 103% | 97.6% | 89% | 102% | 102% | 116%
COc1ccc(C2CC(n3nnnc3-c3ccccc3)=NN2)cc1 (stereo not given) | 82% | 75.1% | 69.9% | 78.4% | 71.2% | 80.1% | 47.1% | 60.2% | – | 91.8%
CC(=O)[C@@H]1CC[C@]2(C(=O)n3ccnc3)CC[C@]3(C)[C@H](CC[C@@H]4[C@@]5(C)Cc6c([nH]c7ccccc67)C(C)(C)[C@@H]5CC[C@]43C)[C@@H]12 | 87.8% | 76.3% | 95.3% | 95.7% | 80.9% | 93.9% | 82.9% | 68.2% | 94.4% | 101%
CNC(=O)Nc1ccc(-c2nc(N3CCOCC3)nc3c2cnn3C2CCOCC2)cc1 | 17.5% | -12.4% (active) | -9.52% (active) | -11% (active) | 11.8% | -27.6% (active) | -0.372% (active) | -1.33% (active) | – | 5.84% (active)
